Some test systems named below: DU-145 prostate; K-562 leukemia; MALME-3M melanoma; MDA-MB-231 breast; RXF 393 renal; SF-268 CNS; SF-295 CNS; SF-539 CNS; UACC-257 melanoma; M14 melanoma; HCT-15 colon; HT29 colon; SNB-75 CNS; SNB-19 CNS; U251 CNS; PC-3 prostate; SK-MEL-5 melanoma; LOX IMVI melanoma; SK-MEL-28 melanoma.
Holding throughout (assay): NCI-60 one-dose screen, 48 h (100 = growth as untreated, 0 = no growth, -100 = all killed)
What all share (conditions): 10 µM unless noted

Here are results for seven compounds from PubChem BioAssay (NCI).

Molecules are shown by their SMILES. The panel holds about 83,000 compounds, 20% with a hit somewhere; the sample as a whole holds those more often.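 Assay: single dose, 48 h. Readout: percent growth (0 = no net growth; negative = cell death). Active: <10.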 Values without a mark were called inactive. The source made the active and inactive calls.

Consider `CC(C)C1=NOC(=O)C1=Cc1cn(-c2cccnc2)nc1-c1ccccc1`, for which the growth with DU-145 prostate was 104%; with K-562 leukemia, 72.7%; in the test with MALME-3M melanoma it was 111%; in the test on MDA-MB-231 breast, 96%; in the test with RXF 393 renal, 64.8%; in the test with SF-268 CNS, 102%. Moreover, the growth in the test with SF-295 CNS is 98.1%; in the test with SF-539 CNS it was 104%; in the test with UACC-257 melanoma it was 111%; in the test with M14 melanoma it was 103%; in the test on HCT-15 colon, 94.2%; in the test with HT29 colon it was 99.1%. The growth is 88.4% with SNB-75 CNS; 93.9% in the test with SNB-19 CNS; 83.5% in the test on U251 CNS; 94.1% in the test with PC-3 prostate; 102% with SK-MEL-5 melanoma; 80.2% in the test with LOX IMVI melanoma. Also, the growth with SK-MEL-28 melanoma is 112%.
For the compound `Cn1cc(-c2nnc(-c3cn(C)c4ncc(Br)cc34)s2)c2cc(Br)ccc21`, the growth in the test with DU-145 prostate is 95.4%; with K-562 leukemia, 97.8%; with MALME-3M melanoma it was 78.1%; in the test on MDA-MB-231 breast, 67.2%; in the test on RXF 393 renal it was 118%; in the test with SF-268 CNS it was 90.9%. Moreover, the growth with SF-295 CNS is 103%; in the test with SF-539 CNS it was 81.5%; with UACC-257 melanoma it was 92.5%; in the test on M14 melanoma, 97%; in the test on HCT-15 colon, 98.4%; in the test on HT29 colon it was 100%. The growth in the test with SNB-75 CNS is 64.3%; in the test on SNB-19 CNS it was 94.9%; in the test on U251 CNS it was 85.2%; in the test with PC-3 prostate it was 90.3%; with SK-MEL-5 melanoma it was 93.1%; with LOX IMVI melanoma it was 95.8%. In addition, the growth in the test on SK-MEL-28 melanoma is 95.9%.
Turning to `COc1cc(/C=C/C(=O)/C=C/c2ccc(-n3ccnc3C)cc2)ccc1O`, the growth in the test with DU-145 prostate is 54%; in the test on K-562 leukemia it was 13.2%; in the test on MALME-3M melanoma, 101%; in the test with MDA-MB-231 breast, 97.1%; in the test with RXF 393 renal it was 47.8%; in the test with SF-268 CNS, 49.9%. In addition, the growth in the test on SF-295 CNS was 84.3%; in the test with SF-539 CNS, -0.75% (active); with UACC-257 melanoma, 89.3%; with M14 melanoma it was 111%; in the test on HCT-15 colon, 82.4%; with HT29 colon, -42.9% (active). Moreover, the growth was 76.4% in the test on SNB-75 CNS; 79.3% in the test with SNB-19 CNS; -1.61% (active) in the test with U251 CNS; 74.2% with PC-3 prostate; 85.2% in the test with SK-MEL-5 melanoma; -88.7% (active) in the test on LOX IMVI melanoma. For the same compound, the growth in the test on SK-MEL-28 melanoma is 84.1%.
In the case of `O=C(COc1cccc(/C=C2\Oc3ccccc3C2=O)c1)c1ccc([N+](=O)[O-])cc1`, the growth was 111% with DU-145 prostate; 70.7% in the test with K-562 leukemia; 108% in the test with MALME-3M melanoma; 72.6% in the test on MDA-MB-231 breast; 97.6% in the test with RXF 393 renal; 96.2% with SF-268 CNS. In addition, the growth in the test on SF-295 CNS was 197%; in the test with SF-539 CNS, 97.4%; with UACC-257 melanoma, 97.6%; in the test with M14 melanoma, 100%; with HCT-15 colon, 94.2%; in the test with HT29 colon it was 108%. Also, the growth in the test on SNB-75 CNS is 81.7%; with SNB-19 CNS, 91.3%; in the test on U251 CNS, 93.6%; with PC-3 prostate, 86.6%; with SK-MEL-5 melanoma, 99%; with SK-MEL-28 melanoma, 135%.
On to `O=C(N/N=C1\c2ccccc2-c2cccc(C(=O)O)c21)c1ccc(O)cc1`, for which the growth is 101% in the test on DU-145 prostate; 105% with K-562 leukemia; 88.2% with MALME-3M melanoma; 92.2% with MDA-MB-231 breast; 97.6% with RXF 393 renal; 96.6% in the test on SF-268 CNS. For the same compound, the growth is 102% in the test with SF-295 CNS; 97.7% in the test on SF-539 CNS; 99.5% with UACC-257 melanoma; 98% in the test on M14 melanoma; 107% in the test on HCT-15 colon; 98.3% with HT29 colon. The growth in the test on SNB-75 CNS is 74%; in the test on SNB-19 CNS, 96.3%; in the test on U251 CNS, 101%; with PC-3 prostate, 92.1%; with SK-MEL-5 melanoma, 99.1%; with LOX IMVI melanoma it was 98.9%. Moreover, the growth with SK-MEL-28 melanoma is 102%.
Consider `COC(=O)[C@H](CC(C)C)NC(=O)NC(=O)NC(=O)CI`, for which the growth with DU-145 prostate was 109%; with K-562 leukemia, 2.16% (active); in the test with MALME-3M melanoma, -57% (active); with MDA-MB-231 breast, 33.4%; in the test on RXF 393 renal, 64.1%; in the test with SF-268 CNS, 85%. For the same compound, the growth in the test on SF-295 CNS is 88.8%; in the test with SF-539 CNS it was 77.2%; in the test with UACC-257 melanoma it was 98.2%; with M14 melanoma, 63.5%; in the test with HCT-15 colon it was -36% (active); in the test on HT29 colon, -43.2% (active). In addition, the growth in the test on SNB-75 CNS was 102%; with SNB-19 CNS, 92%; in the test with U251 CNS, 90.6%; with PC-3 prostate, 78.3%; in the test with SK-MEL-5 melanoma, 92.6%; in the test with LOX IMVI melanoma, -78.6% (active). Moreover, the growth in the test with SK-MEL-28 melanoma was 89.6%.
In the case of `C=C(C)[C@@H]1CC[C@]2(C(=O)N3CCN(C)CC3)CC[C@]3(C)[C@H](CC[C@@H]4[C@@]5(C)C/C(=C/c6ccncc6)[C@H](O)C(C)(C)[C@@H]5CC[C@]43C)[C@@H]12`, the growth in the test on DU-145 prostate is -12.4% [100 µM] (active); in the test with K-562 leukemia it was -13.4% [100 µM] (active); with MALME-3M melanoma, -55.1% [100 µM] (active); with MDA-MB-231 breast, -48.5% [100 µM] (active); in the test with RXF 393 renal it was -88.5% [100 µM] (active); with SF-268 CNS it was 4.1% [100 µM] (active). Moreover, the growth with SF-295 CNS was -53.6% [100 µM] (active); with SF-539 CNS it was -72% [100 µM] (active); in the test with UACC-257 melanoma, -31.2% [100 µM] (active); in the test on M14 melanoma it was -13.6% [100 µM] (active); in the test with HCT-15 colon it was -28.6% [100 µM] (active); in the test with HT29 colon it was -65.8% [100 µM] (active). The growth with SNB-75 CNS is 4.76% [100 µM] (active); with SNB-19 CNS, 14.4% [100 µM]; in the test on U251 CNS, -70.5% [100 µM] (active); in the test with PC-3 prostate it was -20.2% [100 µM] (active); with SK-MEL-5 melanoma, -82.4% [100 µM] (active); in the test with LOX IMVI melanoma it was -77.3% [100 µM] (active). The growth in the test with SK-MEL-28 melanoma was -54.3% [100 µM] (active).
